Screening data from PubChem.
Only some compounds are listed: those with a hit (about 4% of all), similar ones and a draw of the others.
tim23-1 inh – growth inhibitors of tim23-1 mutant yeast, primary screen, luminescence, uHTS | inhibition, % at 20 µM | 330,000 tested, 1.3% active | S. cerevisiae tim23-1 growth, BacTiter-Glo luminescence, 24 h;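 active means growth inhibition of the mutant yeast at or above 50%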;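 further: temperature-sensitive mutant grown at 25 °C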
TIM10 inh – growth inhibitors of isogenic TIM10 control yeast, primary screen, counter-screen for tim10-1 yeast inhibitor project, luminescence, uHTS; S. cerevisiae TIM10 strain growth, BacTiter-Glo luminescence, 24 h; AID 463195, 2010; inhibition, % at 10 µM; 330,000 tested, 1.4% active;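 active means inhibition of 40% or more at the single tested concentration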;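 further: wild-type TIM10 isogenic control strain grown at permissive 25 °C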
NALP1 inh – NALP1 inflammasome inhibitors in reconstituted yeast, colorimetric, S. cerevisiae, triplicate retest. S. cerevisiae NALP1/ASC/caspase-1 growth, X-gal OD620, 72 h. 280,000 tested, 0.61% active. inhibition, % at 10 µM; in the data active means inhibition mostly above about 24%, no sharp cut-off; inactive means mostly below about 32%
NALP3 yeast inh – NALP3 inflammasome inhibitors in reconstituted yeast, primary screen, luminescence, uHTS; Yeast reconstituted NLRP3/ASC/caspase-1, beta-gal luminescence, 24 h; inhibition, % at 10 µM; 330,000 tested, 0.39% active; AID 2825, 2010;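 active means inhibition of 50% or more; inactive means inhibition below 50%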
tim10-1 inh – growth inhibitors of tim10-1 mutant yeast, primary screen, luminescence, uHTS; S. cerevisiae tim10-1 ts strain growth, BacTiter-Glo, 24 h; inhibition, % at 20 µM; 330,000 tested, 2.2% active; AID 463190, 2010;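 active means inhibition of at least 40%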;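 further: mutant grown at 25 °C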
tim10-1 confirm – growth inhibitors of tim10-1 mutant yeast, confirmation, single concentration, luminescence, S. cerevisiae; shares compounds with tim10-1 inh; S. cerevisiae tim10-1 ts strain growth, BacTiter-Glo, 24 h; inhibition, % at 20 µM; 7,400 tested, 56% active; AID 463213, 2010;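 active means inhibition of yeast growth at or above a set limit in either of two repeat tests at 20 µM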;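 further: tim10-1 mutant grown at permissive 25 °C to find synthetic lethal compounds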
Numbers stand for hits; i = inactive; nt = no result shown.

SMILES	tim23-1 inh	TIM10 inh	NALP1 inh	NALP3 yeast inh	tim10-1 inh	tim10-1 confirm
Cc1cc(OC(=O)c2ccccc2F)c([N+](=O)[O-])c(=O)[nH]1	i	i	i	i	i	nt
O=C(N/N=C/c1ccc([N+](=O)[O-])o1)c1cn(-c2ccccc2)nc1-c1ccccc1	i	i	i	i	54.3	i
O=C(Nc1nc(-c2ccc(Cl)s2)cs1)c1cccs1	i	i	i	i	42	i
N/C(=N\OC(=O)c1ccc(Br)cc1)c1ccncc1	i	i	i	i	53	43
COC(=O)C1=C(C)OC(N)=C(C#N)C1c1c(C)nn(-c2ccccc2)c1Cl (stereo not given)	i	i	i	i	40.2	33.2
CC(C)(C(=O)O)c1ccc([C@H](O)CCCN2CCC(C(O)(c3ccccc3)c3ccccc3)CC2)cc1	nt	i	nt	i	i	nt
Cc1cc(C)cc(C(=O)NC(=S)Nc2cccnc2)c1	i	i	i	i	i	nt
CC(C)(C)C(=O)NNC(=O)c1cnccn1	i	i	nt	i	i	nt
CCN(c1ccccc1)S(=O)(=O)c1nnc(NC(=O)c2ccccc2OC)s1	i	i	i	i	i	nt
COc1ccc(CN(C2CCCC2)S(=O)(=O)c2ccc(-n3cnnn3)cc2)cc1OC	i	i	i	i	i	nt
Cc1cccc(NC(=O)COC(=O)c2cccs2)c1C	i	i	i	i	i	nt
CC(C)(C)NC(=O)Nc1ccc(F)c(Cl)c1	i	i	i	i	46.4	43.5
Cc1ccc2c(c1)[C@@H]1[C@H](CO2)[C@H](c2ccccc2)[C@]2(C)C(=O)N[C@H](C)C(=O)N12	i	i	nt	i	i	nt
COc1ccc(N2C(=O)C(C)C(Cc3ccc(C)cc3)C2=O)cc1 (stereo not given)	i	i	i	i	i	nt
O=C(NC12CC3CC(CC(C3)C1)C2)c1ccccc1	i	i	i	i	i	nt
Cc1nn(-c2ccccc2)c(C)c1NC(=O)COC(=O)c1cccc(OC(F)F)c1	i	i	nt	i	i	nt
COc1ccc(OCC(=O)Nc2cc(OC)ccc2N2CCCCC2)cc1	i	i	i	i	i	nt
Cc1ccc(SCCNC(=S)Nc2cc(C)ccc2C)cc1	i	i	i	i	43	i
COc1cccc(CNC(=O)CN2c3cccc4cccc(c34)S2(=O)=O)c1	i	i	nt	i	i	nt
Cc1ccc(-c2nc(C#N)c(NCc3cccc4c3OCO4)o2)cc1	i	i	i	i	44	i
CCN(CC)CCNC(=O)c1cn(CCOC)c(=O)c2c1c1ccccc1n2C	i	i	i	i	i	nt
O=C(Nc1cccc(C(F)(F)F)c1)C1CCCN(c2ncccn2)C1 (stereo not given)	i	i	i	i	42	36
O=C(N/N=C/c1ccc([N+](=O)[O-])o1)c1cn(-c2ccccc2)nc1-c1ccc(Cl)cc1	i	i	i	i	i	nt
Cc1cccc(Nc2nnc(SCC3CCCCO3)s2)c1C (stereo not given)	i	i	i	i	48	33
Cc1cc(C)c(NC(=O)CS(=O)CC(=O)N2CCN(c3ccc(F)cc3)CC2)c(C)c1 (stereo not given)	i	i	i	i	i	nt
SMILES	tim23-1 inh	TIM10 inh	NALP1 inh	NALP3 yeast inh	tim10-1 inh	tim10-1 confirm
O=C(Nc1ccc(S(=O)(=O)N2CCCCC2)cc1)c1cccnc1Cl	i	i	nt	i	42.2	i
Cc1cc(C)nc(OC(=O)c2c(Cl)cc(Cl)cc2Cl)n1	i	i	i	i	44	33
Cc1cccc(-n2c(-c3csc(C)c3)n[nH]c2=S)c1	i	i	i	i	41	i
Brc1ccc(-c2csc3ncnc(-n4nnc5ccccc54)c23)cc1	i	i	i	i	45.2	32.2
O=C(CCCCCN1C(=O)[C@@H]2Cc3ccccc3CN2C1=O)Nc1cccc(F)c1	i	i	i	i	45	i
O=[N+]([O-])c1ccc(/C=N/N=C/c2ccc([N+](=O)[O-])o2)o1	nt	nt	i	nt	nt	nt
Cc1ccc(O)c(C2=NCCNC(C(F)(F)F)=C2)c1	i	i	i	i	i	nt
Cc1cc(C)n(C(=O)/C(C#N)=N/Nc2cc(Cl)cc(Cl)c2)n1	i	i	i	i	47	56
CCN(CC)C(=O)c1c2c(nc3ccccc13)-c1ccccc1CC2	i	i	i	i	42	i
O=C(Nc1ncc2c(n1)-c1ccccc1CC2)c1ccc(F)cc1	i	i	i	i	40	i
CC(=O)c1ccc(S(=O)(=O)N2CCN(C(=O)CSc3ccc(C)c(C)c3)CC2)cc1	i	i	i	i	i	nt
Cc1ccc(C)c(Oc2ncnc(N)c2[N+](=O)[O-])c1	i	i	i	i	i	nt
CCN1C(=O)[C@H]2[C@H]3CN=C(SCc4ccc(Cl)cc4)N3[C@@](C)(C(=O)OC)[C@H]2C1=O	i	i	nt	nt	i	nt
COC(=O)c1c(NC(=O)CSc2ccccc2N)sc(C)c1C	i	i	i	i	46	36
COc1ccc(-c2noc(CN(C)C(=O)c3ccoc3C)n2)cc1	i	i	i	i	i	nt
CCC(=O)Nn1cnc2c(c1=O)C1(CCCCC1)Cc1ccccc1-2	i	i	i	i	50	37
Cc1ccc(C)c(C(=O)Cn2ncc(Cl)c(Cl)c2=O)c1	i	i	i	i	i	nt
COc1cccc2[nH]c3c(N4CCC(C)CC4)ncnc3c12	i	i	i	i	41.5	i
COc1ccc(N2C(=O)CC(N3CCN(S(=O)(=O)c4cc(C)ccc4C)CC3)C2=O)cc1 (stereo not given)	i	i	i	i	i	nt
CCCOc1ccc(N2C(=O)CC(SCCN)C2=O)cc1 (stereo not given)	i	i	i	i	42	i
CCc1c(C)sc(NC(=O)c2cc(C(C)C)on2)c1C#N	i	i	i	i	i	nt
Cc1ccccc1NC(=O)COC(=O)c1c[nH]c(=O)[nH]c1=O	i	i	i	i	i	nt
Cc1cc(C(=O)Nc2sc(C)c(C)c2C#N)no1	i	i	i	i	43	i
C=CCOc1ccc2c(OC)c3ccoc3nc2c1OC	i	i	i	i	i	nt
CCC(C)(C)C1CCC(=NNC(=S)Nc2ccccc2)CC1 (stereo not given)	i	i	i	i	i	nt
O=C(Nc1cccc(S(=O)(=O)Nc2ccc(Cl)cc2)c1)c1ccc[n+]([O-])c1	i	i	nt	i	i	nt
Cc1ccc2ccccc2[n+]1CCCS(=O)(=O)[O-]	i	i	i	i	i	nt
Cc1ccc(OCC(=O)N/N=C\c2cn(C)c3ccccc23)c([N+](=O)[O-])c1	i	i	i	i	41	i
COc1cc(NC(=O)c2ccc3c(c2)OCO3)c2ncccc2c1	i	i	i	i	i	nt
